Screening data from PubChem BioAssay.
Pf growth 48h: P. falciparum growth inhibition at 48 hours (one generation) | P. falciparum luciferase growth in erythrocytes, 48 h | Potency, µM (series often up to 28.7 µM), for inactives: at the top dose activity change, negative = inhibition, actives largely listed as inhibitors | 5.9% of 310,000 active | AID 504832
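In quantitative HTS format, infected erythrocytes bearing luciferase-reporter parasites were treated for a single generation at 37 C. Luminescence after adding detection reagent served as the growth measure.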
AmpC no deterg: inhibitors of E. coli AmpC beta-lactamase without detergent; Potency, µM (doses to about 57.1 µM), for the others: at the top dose activity change, negative = inhibition, actives largely listed as inhibitors; AID 485341; 0.52% of 330,000 active; AmpC nitrocefin hydrolysis, absorbance 480 nm, 0.0001% Triton;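 further: plate controls were no compound for no effect and no enzyme for full effect; nearly all actives have a fitted effect of over 20% in size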
Target sequence (P00811 whole entry, looked up): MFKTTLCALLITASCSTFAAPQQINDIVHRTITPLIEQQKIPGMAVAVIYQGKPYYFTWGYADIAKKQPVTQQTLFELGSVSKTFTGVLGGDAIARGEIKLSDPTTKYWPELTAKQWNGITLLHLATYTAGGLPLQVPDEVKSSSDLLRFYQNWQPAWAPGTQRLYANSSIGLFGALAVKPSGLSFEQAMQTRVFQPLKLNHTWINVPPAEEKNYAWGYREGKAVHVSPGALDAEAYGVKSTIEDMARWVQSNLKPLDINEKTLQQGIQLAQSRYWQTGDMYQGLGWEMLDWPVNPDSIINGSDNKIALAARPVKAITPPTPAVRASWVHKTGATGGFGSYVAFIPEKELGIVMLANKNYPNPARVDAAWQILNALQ
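20 mM phosphate pH 7.0 + 0.01% (detergent screen) or 0.0001% Triton X-100; 5.3 nM AmpC reagent; cpd preinc 15 min RT; nitrocefin (800 uM stock) to start; A480 q20 s × 4 min; Activity was normalised to no-enzyme and no-compound control wells.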
AMA1-RON2 inh: disrupts binding of P. falciparum AMA1 to RON2; 0.2% of 360,000 active; Potency, µM (highest dose often 58.2 µM), for inactives: at the top dose activity change, negative = inhibition, usual class: inhibitors; AID 720542; AlphaScreen AMA1-biotinylated RON2 peptide binding;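 further: 0% = vehicle wells and -100% = peptide control; nearly all actives have a fitted effect of over 45% in size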
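AMA1 (3D7) with his tag at 25 nM final met compounds first, then biotinylated RON2 peptide at 25 nM; detection used donor plus acceptor beads, 10 µg/mL apiece, read by AlphaScreen after 30 min at room temperature.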
HCV inh: inhibitors of hepatitis C virus infection | Potency, µM (series often up to 41.8 µM), without a hit: at the top dose activity change, negative = inhibition, most hits filed as inhibitors | 3.4% of 340,000 active | Huh7.5.1 HCVcc-Cre infection, luciferase reporter, 44 h
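After 44 h co-culture of compound, cells and HCVcc-Cre (~0.5 moi), substrate is added for 15 min at room temperature and luciferase measured over 15 sec. Cells were seeded at 1,000/well and pre-cultured 4 h.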
AmpC inh detg: inhibitors of E. coli AmpC beta-lactamase with detergent | 0.041% of 370,000 active | AID 485294 | Potency, µM (series often up to 114 µM), without a hit: at the top dose activity change, negative = inhibition, actives largely listed as inhibitors | AmpC hydrolysis of nitrocefin, absorbance 480 nm, 0.01% Triton | P00811;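 further: 0% = no-compound wells and -100% = no-enzyme wells; nearly all actives have a fitted effect of over 25% in size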
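20 mM phosphate pH 7.0 + 0.01% (detergent screen) or 0.0001% Triton X-100; 5.3 nM AmpC reagent; cpd preinc 15 min RT; nitrocefin (800 uM stock) to start; A480 q20 s × 4 min; Activity was normalised to no-enzyme and no-compound control wells.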
Pf growth 96h: P. falciparum growth inhibition at 96 hour, primary screen for plastid delayed-death inhibitors. 6.9% of 320,000 active. AID 504834. P. falciparum luciferase reporter growth, 96 h. Potency, µM (top dose mostly 28.7 µM), without a hit: at the top dose activity change, negative = inhibition, actives largely listed as inhibitors
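Erythrocytes infected with luciferase-expressing P. falciparum were dispensed at 2% hematocrit and 0.05% parasitemia (final), then incubated with compounds 96 hours at 37 C in 5% CO2. Luminescence after detection reagent addition reported growth.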
An asterisk follows results filed as active; ? = inconclusive; . = no result given; [ ] = remark or other dose. Most compounds without a hit are left out; they make up all but 11% or so of the library. The call rests on the fitted dose curve; in most records, active means well fitted curve in the direction sought with a large enough effect; inconclusive means small, poorly fitted or top-dose-only effect, or another doubt; inactive means no such curve, though single readings can be large; an effect the other way counts as inactive or inconclusive. Unless noted, on the % scale 0 is the no-effect control and ±100 the full control effect; potency means the concentration at half of the fitted maximal effect.

SMILES	Pf growth 48h	AmpC no deterg	AMA1-RON2 inh	HCV inh	AmpC inh detg	Pf growth 96h
CCOC(=O)Nc1ccc2nc(Sc3ccc(Cl)cc3)sc2c1	9.28µM*	-20.8%	3.5%	14.1µM*	3.5%	14.7µM*
Cc1nn(-c2ccccc2)c(N)c1N=O	15.2%	-11.4%	64.9%	-19.8%	1.3%	20.8%
CN(C)c1ccc(C(c2ccc(N(C)C)cc2)c2ccc([N+](=O)[O-])cc2)cc1	-56.1%	-25.4%	8.91µM*	-15.8%	-11.9%	11.7µM*
O=S(=O)(Nc1cccc(Br)c1)c1cccc2nsnc12	18.5%	-58.0%	-21.2%	20.3%	-6.4%	?
COCCCNC(=O)CSc1nc2cc3c(cc2c(=O)n1CCCC(=O)NCc1ccc(OC)cc1)OCO3	-16.5%	-4.9%	21.6%	?	2.9%	10.4µM*
COc1cc(CCC(=O)NCc2ccc3c(c2)CCN3C(=O)c2ccc(F)cc2)cc(OC)c1OC	.	.	.	.	8.3%	.
COc1ccc(CCN(C)C(=O)c2cc(S(=O)(=O)NCc3ccccc3)ccc2C)cc1OC	-9.1%	56.4%	58.4%	8.91µM*	-2.6%	?
Cc1cc(NS(=O)(=O)c2ccc(NC(=O)c3cc(-c4cccnc4)nc4ccc(Cl)cc34)cc2)no1	1.5%	-19.4%	-0.3%	51.7%	?	25.7%
Cc1c(/C=N/NC(N)=O)c2ccccn2c1C(=O)c1ccncc1	-3.4%	-6.4%	-10.3%	-7.7%	4.1%	-3.8%
CCOc1ccc(N2C(=O)/C(=C/c3ccco3)C(=O)NC2=S)cc1	9.6%	12.6µM*	3.98µM*	14.6%	?	?
Cc1cccc(CCNC(=O)CC2C(=O)NCCN2CC2CCCCC2)n1 (stereo not drawn)	?	88.6%	10.6%	9.4%	11.9%	?
O=[N+]([O-])c1ccc2nc(-c3ccncc3)[nH]c2c1	2.08µM*	-22.4%	-4.3%	4.2%	-1.6%	5.22µM*
O=C(NCCc1ccccc1)C1CCCN1S(=O)(=O)c1cccc2nsnc12 (stereo not drawn)	-13.2%	-3.1%	9.3%	15.5%	2.9%	14.7%
CC(=O)Nc1ccc(S(=O)(=O)NCc2cccnc2)cc1	8.3%	-7.3%	12.9%	35.8%	-2.4%	?
CCSc1nnc2c(n1)[nH]c1c(C)cccc12	.	-20.1%	4.9%	31.6µM*	-12.5%	.
Cc1ccc2[nH]c3c(c2c1)CN(C(=O)CN1CCN(Cc2ccc4c(c2)OCO4)CC1)CC3	?	100.7%	-6.8%	?	-5.6%	9.28µM*
COc1cccc(CNC(=O)CCS(=O)(=O)c2cc3c4c(c2)CCN4C(=O)CC3)c1	.	.	.	.	3.2%	.
Cc1cccc(CSc2nnc3c(n2)[nH]c2ccccc23)c1	1.47µM*	-37.2%	-11.1%	-21.0%	-11.3%	1.85µM*
CCCCN1C(=O)C(O)=C(C(C)=O)C1c1ccccc1[N+](=O)[O-] (stereo not drawn)	23.5%	-17.0%	-4.5%	8.8%	-9.4%	-0.5%
COc1ccc(OC2C(=O)N(c3ccc(C)c(C)c3)C2c2ccc(OC)c(OC)c2)cc1 (stereo not drawn)	9.28µM*	21.7%	-16.5%	?	?	?
Cc1ccc(OCCN2CCN(C)CC2)c([N+](=O)[O-])c1	22.3%	-14.9%	25.1µM*	-0.3%	?	?
CC1=C(C(=O)Nc2ccccc2)C(C(C)C)n2nc(SCc3ccccc3C)nc2N1 (stereo not drawn)	.	.	.	.	14.6%	.
CCOc1ccc(-n2nc(CO)c(C(=O)NCC(c3ccccc3)c3ccccc3)n2)cc1	.	.	.	.	7.1%	.
COc1ccc(CCNC(=O)c2ccc(CS(=O)(=O)Cc3cccc(C)c3)o2)cc1OC	-17.8%	39.1%	-1.0%	22.4µM*	-4.2%	?
COc1ccc(/C=N/Nc2cc(C)nc3ccccc23)cc1	0.738µM*	-0.9%	6.2%	?	-6.3%	16.7%
SMILES	Pf growth 48h	AmpC no deterg	AMA1-RON2 inh	HCV inh	AmpC inh detg	Pf growth 96h
O=C(Nc1ccccc1C(F)(F)F)c1cc(S(=O)(=O)N2CCOCC2)ccc1F	10.5%	-2.9%	-1.5%	21.3%	-0.1%	0.928µM*
CCC(C)NC(=O)CSc1nc2c(sc3ccccc32)c(=O)n1CCc1ccccc1 (stereo not drawn)	.	.	.	.	9.1%	.
O=C(Nc1nc(-c2ccccn2)cs1)C1CC1	?	-8.4%	30.6%	-3.4%	?	?
Cc1cc(=O)c2cc(C(=O)c3ccccc3)ccc2[nH]1	13.1µM*	-28.0%	12.6%	-21.8%	-1.1%	?
Cc1ccc(CNC(=O)Cn2cc(S(=O)(=O)Cc3ccccc3F)c3ccccc32)cc1	.	.	.	.	5.3%	.
Cc1cccc(NC(=O)Cn2cc(S(=O)(=O)N3CCCC3)c(S(=O)(=O)N3CCCC3)c2)c1C	.	.	.	.	3.2%	.
COc1ccc(-c2cc(C(F)(F)F)n3ncc(C(=O)N4CCc5ccccc5C4)c3n2)cc1	9.28µM*	3.9%	20.1%	2.8%	0.8%	25.0%
COc1ccc(-c2sc3cc4c(cc3c2-c2ccc(OCCN3CCCCC3)cc2)OCO4)cc1	.	4.8%	-11.6%	-16.6%	.	.
O=C(O)c1cc(-c2ccccc2)nn1Cc1ccccc1	.	.	.	.	-0.3%	.
COc1cccc(Nc2c3c(nc4nncn24)CCC3)c1	.	.	.	.	9.9%	.
COc1cccc(NC(=O)N2CCN3CCCCC3C2)c1 (stereo not drawn)	.	.	.	.	2.4%	.
Cc1ccc(NC(=O)CN2CCCC2c2cccs2)cc1S(=O)(=O)N1CCCCC1 (stereo not drawn)	9.28µM*	-7.7%	10.1%	7.94µM*	7.4%	?
FC(F)(F)c1ccc(/C=N/N2CCN(Cc3ccccc3)CC2)cc1	39.2%	-1.8%	20µM*	-0.3%	?	9.4%
